The values below come from PubChem BioAssay (NCI).

The structures appear in SMILES notation. The panel holds about 83,000 compounds, 20% with a hit somewhere; the sample as a whole holds those more often.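 The endpoint reported here, percent growth, reads 100 for growth as untreated, 0 for no net growth and -100 for all cells dead.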 Unmarked numbers belong to inactive results. Activity calls are given as the source filed them. The calls were made as follows: active = growth percent below 10; inactive = the rest.

Test systems include SK-MEL-2 melanoma; EKVX NSCLC; SN12C renal; UO-31 renal; TK-10 renal; ACHN renal; CAKI-1 renal; A498 renal; CCRF-CEM leukemia; MOLT-4 leukemia; SR leukemia; RPMI-8226 leukemia; OVCAR-8 ovarian; OVCAR-5 ovarian; OVCAR-4 ovarian; SK-OV-3 ovarian; IGROV1 ovarian; OVCAR-3 ovarian; HS 578T breast; NCI/ADR-RES ovarian.
What all share (assay): NCI-60 one-dose screen, 48 h (100 = growth as untreated, 0 = no growth, -100 = all killed)
What all share (conditions): 10 µM unless noted

Take `COc1ccc(C(=O)c2cc(C(C)=O)c3c(C)cc(C)cn23)cc1`: the growth is 70.9% in the test on SK-MEL-2 melanoma; 49.4% in the test on EKVX NSCLC; 55% in the test with SN12C renal; 67.5% in the test with UO-31 renal; 57.4% with TK-10 renal; 56.6% in the test with ACHN renal. Moreover, the growth in the test with CAKI-1 renal is 38.6%; in the test with A498 renal, 86.1%; with CCRF-CEM leukemia, 104%; in the test on MOLT-4 leukemia, 82.3%; in the test on SR leukemia it was 31.8%; with RPMI-8226 leukemia, 67.7%. Moreover, the growth with OVCAR-8 ovarian is 18.4%; in the test on OVCAR-5 ovarian, 80.5%; in the test with OVCAR-4 ovarian it was 49.8%; with SK-OV-3 ovarian it was 29.1%; with IGROV1 ovarian it was 80.8%; in the test on OVCAR-3 ovarian, 43.9%. The growth in the test on HS 578T breast was 43.4%; in the test on NCI/ADR-RES ovarian, 35%.
Take `C=CCSc1nnc(-c2ccc(-c3nc4ccc(Cl)cc4[nH]3)cc2)o1`: the growth with SK-MEL-2 melanoma is 38.7%; in the test with EKVX NSCLC it was 60.8%; in the test on SN12C renal it was 63.1%; with UO-31 renal it was 78.4%; with TK-10 renal it was 90.3%; in the test on ACHN renal, 78.8%. Besides, the growth was 49.2% in the test on CAKI-1 renal; 106% in the test with A498 renal; 37.1% in the test on CCRF-CEM leukemia; 48.9% in the test on MOLT-4 leukemia; 23.7% in the test with SR leukemia; 55.2% in the test with RPMI-8226 leukemia. Moreover, the growth in the test on OVCAR-8 ovarian was 63.9%; in the test with OVCAR-5 ovarian, 76.8%; in the test with OVCAR-4 ovarian it was 66.5%; in the test with SK-OV-3 ovarian it was 88.8%; in the test on IGROV1 ovarian, 59.6%; with OVCAR-3 ovarian, 34%. Besides, the growth is 36.2% in the test on HS 578T breast and 54.3% in the test with NCI/ADR-RES ovarian.
With `COc1ccc2c(c1)C(Sc1ccc(F)cc1)c1c(nc(N)c(C#N)c1N)O2` (stereo not given), the growth in the test on SK-MEL-2 melanoma was 97%; in the test on EKVX NSCLC, 87.1%; with SN12C renal, 78.5%; in the test with UO-31 renal, 39.8%; in the test on TK-10 renal, 103%; in the test with ACHN renal, 86.6%. Moreover, the growth in the test with CAKI-1 renal was 84.9%; in the test on A498 renal, 101%; in the test on CCRF-CEM leukemia it was 1.67% (active); in the test on MOLT-4 leukemia, 53.9%; in the test on SR leukemia, 38%; with RPMI-8226 leukemia, 71.7%. The growth with OVCAR-8 ovarian was 90.1%; with OVCAR-5 ovarian it was 122%; in the test on OVCAR-4 ovarian, 97.8%; in the test on SK-OV-3 ovarian, 122%; in the test on IGROV1 ovarian, 70.6%; in the test on OVCAR-3 ovarian, 128%. The figures for the growth in the test on HS 578T breast and in the test with NCI/ADR-RES ovarian were 85.5% and 95.3%, respectively.
Turning to `CCCCCCCCc1ccc(C(=O)Nc2ccc(C)c(OP(=O)(O)O)c2)cc1`, the growth in the test with SK-MEL-2 melanoma was 109%; in the test on EKVX NSCLC, 101%; in the test with SN12C renal it was 95.1%; with UO-31 renal, 62.4%; with TK-10 renal it was 107%; with ACHN renal, 103%. Besides, the growth with CAKI-1 renal was 102%; with A498 renal, 107%; in the test on CCRF-CEM leukemia it was 42.9%; with MOLT-4 leukemia, 78.3%; in the test with SR leukemia, 81.9%; with RPMI-8226 leukemia, 50.6%. The growth in the test with OVCAR-8 ovarian is 100%; with OVCAR-5 ovarian, 120%; in the test with OVCAR-4 ovarian it was 88.9%; in the test with SK-OV-3 ovarian, 115%; with IGROV1 ovarian, 110%; in the test with OVCAR-3 ovarian, 96.2%. For the same compound, the results for the growth in the test on HS 578T breast and in the test with NCI/ADR-RES ovarian were 91.6% and 97.5%, respectively.
`Nc1nn2c(-c3cc4cc(Br)ccc4oc3=O)ccnc2c1N=Nc1ccc(S(N)(=O)=O)cc1`: the growth is 94.6% in the test on SK-MEL-2 melanoma; 91.9% in the test on EKVX NSCLC; 74% with SN12C renal; 76.6% with UO-31 renal; 114% in the test on TK-10 renal; 95.7% with ACHN renal. Besides, the growth in the test with CAKI-1 renal is 81%; in the test with A498 renal, 149%; with CCRF-CEM leukemia it was 82.3%; in the test on MOLT-4 leukemia, 89.9%; in the test on SR leukemia, 74.4%; in the test on RPMI-8226 leukemia, 109%. Also, the growth was 79% with OVCAR-8 ovarian; 112% with OVCAR-5 ovarian; 100% in the test on OVCAR-4 ovarian; 58.9% in the test with SK-OV-3 ovarian; 93.1% with IGROV1 ovarian; 103% with OVCAR-3 ovarian. Besides, the growth in the test on HS 578T breast is 102%; in the test on NCI/ADR-RES ovarian, 103%.
`CN1C(=O)/C(=C/c2ccco2)S/C1=N/c1nccs1`: the growth in the test with SK-MEL-2 melanoma was 108%; with EKVX NSCLC, 91.8%; in the test with SN12C renal, 100%; in the test with UO-31 renal it was 80.9%; with TK-10 renal, 130%; in the test with ACHN renal it was 100%. Also, the growth in the test on CAKI-1 renal is 91.7%; in the test on A498 renal, 107%; in the test on CCRF-CEM leukemia, 96.8%; with MOLT-4 leukemia, 107%; in the test on SR leukemia, 89.5%; in the test on RPMI-8226 leukemia it was 115%. Further, the growth in the test with OVCAR-8 ovarian is 104%; in the test on OVCAR-5 ovarian it was 110%; with OVCAR-4 ovarian, 97.8%; in the test with SK-OV-3 ovarian it was 106%; in the test with IGROV1 ovarian it was 106%; with OVCAR-3 ovarian, 114%. The growth in the test on HS 578T breast was 111%; in the test with NCI/ADR-RES ovarian, 101%.
With `Nc1nnc(CS(=O)(=O)c2ccccc2)s1`, the growth in the test on SK-MEL-2 melanoma was 113%; with EKVX NSCLC it was 103%; in the test with SN12C renal, 106%; with UO-31 renal, 77.1%; in the test on TK-10 renal, 98.7%; in the test on ACHN renal, 104%. Also, the growth is 88.8% in the test with CAKI-1 renal; 137% with A498 renal; 102% with CCRF-CEM leukemia; 103% in the test on MOLT-4 leukemia; 108% in the test on SR leukemia; 103% with RPMI-8226 leukemia. Moreover, the growth is 97.4% in the test with OVCAR-8 ovarian; 109% with OVCAR-5 ovarian; 121% in the test with OVCAR-4 ovarian; 104% in the test with SK-OV-3 ovarian; 101% in the test with IGROV1 ovarian; 104% in the test with OVCAR-3 ovarian. Besides, the values for the growth with HS 578T breast and in the test with NCI/ADR-RES ovarian were 86% and 104%, respectively.
